Screening results: PubChem BioAssay, National Center for Advancing Translational Sciences (NCATS)
B2AR arrestin ag – qHTS assay of beta-arrestin-biased ligands of beta2-adrenergic receptor: NCGC Sytravon Library Screen; Beta-2 adrenergic receptor (Homo sapiens), P07550; HTLA Tango cells, beta-arrestin recruitment, luciferase luminescence, 18 h; 44,000 tested, under 10 active; AID 1347077, 2019; Potency, µM (series often up to 46.1 µM), most hits filed as activators;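 note: potency is the fitted concentration of half-maximal effect; 0% = DMSO and full agonism = EC100 isoproterenol or metaproterenol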
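Ligand-induced beta-arrestin recruitment to recombinant beta2-AR is measured via a tTA-driven luciferase reporter in Tango cells after 18 hr compound exposure at 37 degrees C. Concentrations span up to 46 microM.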
GALK inh – qHTS Assay for Inhibitors of Human Galactokinase (GALK): NCGC Sytravon Library Screen. P51570. recombinant GALK, Kinase-Glo ATP luminescence, 1 h. Potency, µM (doses to about 57.5 µM), without a hit: at the highest dose activity, negative = inhibition, usual class: inhibitors. 44,000 tested, under 10 active;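 note: plate controls were full GALK reaction for no effect and reaction lacking GALK for full effect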
Target sequence (P51570 whole entry, looked up): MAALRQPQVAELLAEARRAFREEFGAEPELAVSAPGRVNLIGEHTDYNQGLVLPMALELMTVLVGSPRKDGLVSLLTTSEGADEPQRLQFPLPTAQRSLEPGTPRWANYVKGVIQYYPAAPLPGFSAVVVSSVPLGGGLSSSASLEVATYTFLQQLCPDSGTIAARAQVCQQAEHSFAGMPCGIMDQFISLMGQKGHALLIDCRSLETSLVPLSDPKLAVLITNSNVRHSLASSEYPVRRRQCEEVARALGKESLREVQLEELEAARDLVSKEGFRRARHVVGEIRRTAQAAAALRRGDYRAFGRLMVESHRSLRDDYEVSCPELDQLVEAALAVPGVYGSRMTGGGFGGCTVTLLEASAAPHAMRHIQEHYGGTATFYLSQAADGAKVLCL
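5 nM GALK; 35 uM ATP; 100 uM D-galactose; 20 mM HEPES pH 8.0, 5 mM MgCl2, 60 mM NaCl, 1 mM DTT, 0.01% BSA; 1 h RT; Kinase-Glo Plus luminescence.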
TSG101-PTAP inh – qHTS Validation Assay for Inhibitors of HIV-1 Budding by Blocking the Interaction of PTAP/TSG101: Sytravon Library Screen. AID 1347069, 2019. Potency, µM (highest dose often 115 µM), actives largely listed as inhibitors. 44,000 tested, under 10 active. Fluorescence polarization, FITC-PTAP peptide/Tsg101, 20 min. Tumor susceptibility gene 101 protein (Homo sapiens), Q99816; note: potency is the fitted concentration of half-maximal effect; 0% is about no effect
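Steps: Tsg101 binding domain (10 uM final) in HEPES pH 7.5/NaCl/Tween 20/EDTA/TCEP; add compound; add FITC-PTAP peptide (50 nM final); incubate 20 min r.t.; read polarization.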
DRV1 agonist – qHTS for Agonists of Human Resolvin D1 Receptor DRV1. CHO-K1 GPR32 beta-arrestin PathHunter luminescence, 90 min; zero percent set by DMSO-only wells. activation, % at 76.9 µM. 2.5% of 48,000 active;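 active = activation of at least 60% and not above a set upper limit, about 1 call in 100 departs from these limits; inconclusive = activation of 40% to 60%, or above that upper limit; inactive = activation under 40%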; note: 0% is about no effect
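Agonism was scored by beta-Gal fragment complementation (chemiluminescent read, 1 h detection at ambient temperature) reporting beta-arrestin binding to GPR32 in engineered CHO-K1 cells. Compound treatment lasted 90 min at 37 C, normalized to a DMSO basal control.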
The depositor's hits bear a star; i = inactive; ? = inconclusive; · = no result given. The list is not random: actives were taken first. Their share in the collection is about 2.5%. Unless noted, calls come from the whole dose curve; as a rule, active = well fitted curve in the direction sought with a large enough effect; inconclusive = small, poorly fitted or top-dose-only effect, or another doubt; inactive = no such curve, though single readings can be large; an effect the other way counts as inactive or inconclusive.

SMILES	B2AR arrestin ag	GALK inh	TSG101-PTAP inh	DRV1 agonist
COc1ccc(-c2cc(C(F)(F)F)nc(SCCC(=O)Nc3ccc(O)cc3)n2)cc1	i	0.0%	i	86.2*
COc1ccc(-c2cc(C(F)(F)F)nc(SCC(=O)NC(C)c3ccccc3)n2)cc1 (stereo not given)	i	23.3%	i	106.3*
O=C(COc1ccccc1)NCCc1csc(-c2ccc(F)cc2)n1	i	-0.9%	i	120.1*
COc1cccc(-n2c(=O)c3c(C)c(C)sc3n(Cc3ccccc3C#N)c2=O)c1	i	0.0%	i	-14.5
COCCCn1c(-c2ccc(S(=O)(=O)N3CCOCC3)cc2)csc1=Nc1ccccc1	i	0.4%	i	-49.9
O=C(Cn1c(=O)oc2cc(S(=O)(=O)NC3CCCC3)ccc21)Nc1ccc(F)c(F)c1	i	-2.3%	i	91.3*
CCOc1ccc(CC(=O)NCCc2csc(-c3ccc(Cl)cc3)n2)cc1	i	-1.8%	i	87.7*
Cc1cccc(N2CCn3c2nc2c3c(=O)n(CCCc3ccccc3)c(=O)n2C)c1	i	-0.8%	i	-3.6
Cc1ccc(NC(=O)Cn2c(=O)ccc3cc(S(=O)(=O)N4CCC(C)CC4)ccc32)c(C)c1	i	0.5%	i	-2.3
CCN(CC)CCn1c(-c2ccccc2)csc1=Nc1ccccc1	i	1.9%	i	84.7*
CC(C)(C)c1nnc(NS(=O)(=O)c2ccc(N)cc2)s1	·	·	·	7.7
CC(C(=O)O)c1ccc(/C=C2\CCCCC2=O)cc1 (stereo not given)	·	·	·	10.3
C[C@@H]1C[C@H]2[C@@H]3CCC4=CC(=O)C=C[C@]4(C)[C@@]3(F)[C@@H](O)C[C@]2(C)[C@@]1(O)C(=O)COC(=O)c1ccncc1	·	·	·	10.6
O=C(c1ccccc1Cl)N1CCC(c2nc3ccccc3s2)CC1	i	-13.9%	i	77.9*
C[C@]12CCC(=O)C=C1[C@@H]1C[C@@H]1[C@H]1[C@@H]3[C@@H]4C[C@@H]4[C@@]4(CCC(=O)O4)[C@@]3(C)CC[C@@H]12	·	·	·	36.2
COc1cc(C2c3c(-c4ccc(C)cc4)n[nH]c3C(=O)N2c2ccc(F)cc2)ccc1O (stereo not given)	i	-0.4%	i	104.2*
COc1cccc(C(=O)NCCc2csc(-c3cccc(F)c3)n2)c1OC	i	0.2%	i	?
CC(C)C(=O)Nc1cccc(C(F)(F)F)c1	·	·	·	60.7*
Cc1cc(C)c(NC(=O)Nc2ccc3snnc3c2)c(C)c1	i	-0.5%	i	62.8*
NS(=O)(=O)c1cc(C(=O)NN2C[C@H]3[C@H]4CCC(C4)[C@H]3C2)ccc1Cl	·	·	·	2.5
COc1ccccc1NC(=O)CSc1ncc(CO)n1Cc1ccc(F)cc1	i	0.0%	i	65.3*
CCc1cccc2c(CCO)c[nH]c12	·	·	·	25.1
CC1(C)CCC2=C(O1)c1ccccc1C(=O)C2=O	·	·	·	34.0
COc1ccc(C2c3c(-c4ccc(F)cc4)n[nH]c3C(=O)N2c2ccccc2)cc1OC (stereo not given)	i	2.6%	i	0.8
CCc1ccc(NC(=O)Cn2nc3c4ccccc4n(Cc4ccccc4)cc-3c2=O)cc1	i	-2.4%	i	84.1*
SMILES	B2AR arrestin ag	GALK inh	TSG101-PTAP inh	DRV1 agonist
COCCCNc1ncnc2c1cnn2-c1ccc(F)cc1	i	-1.6%	i	6.1
Cc1sc2c(c1C)c(=O)n(Cc1ccccc1)c(=O)n2CC(=O)Nc1cccc(Cl)c1	i	0.3%	i	6.2
Cc1c(Cl)ccc2sc(N3CCN(C(=O)CS(=O)(=O)c4ccccc4)CC3)nc12	i	3.6%	i	47.2
CCc1ccccc1NC(=O)CC1NCCNC1=O (stereo not given)	i	1.7%	i	-6.5
CN1CCN(N)CC1	·	·	·	-2.7
Cc1ccc(S(=O)(=O)N(CC(O)Cn2c3ccccc3c3ccccc32)c2cccc(C(N)=O)c2)cc1 (stereo not given)	i	-1.2%	i	85.6*
COc1ccc(CCCc2nnc(SCC(=O)Nc3ccc(OC)cc3)o2)cc1	i	0.0%	i	-17.3
COc1ccc(C(=O)Nc2cccc(OCc3cc(=O)n4c5c(sc4n3)CCCC5)c2)cc1OC	i	7.2%	i	63.4*
Cc1ccc(C(=O)Nc2ccccc2)cc1S(=O)(=O)Nc1ccccc1	i	4.9%	i	94.8*
Cc1cccc(-n2ncc3c(NC4CCCC4)ncnc32)c1	i	0.6%	i	114.1*
CC(=O)Nc1ccc2nc(SCCOc3ccccc3)sc2c1	i	5.2%	i	118.3*
CCSc1nc2c([nH]c3ccccc32)c(=O)n1-c1ccc(F)cc1	i	1.5%	i	78.8*
Cc1ccc(S(=O)(=O)N(CC(O)Cn2c3ccccc3c3ccccc32)c2cccc(C(=O)N(C)C)c2)cc1 (stereo not given)	i	0.0%	i	26.7
NS(=O)(=O)c1cc2c(cc1Cl)CN(C1CCCCC1)C2=O	·	·	·	-29.8
CCOc1ncc(F)c(=O)[nH]1	·	·	·	19.3
COc1ccccc1NC(=O)CSc1nc(-c2ccccc2F)nc2cc(=O)[nH]n12	i	-0.9%	i	1.3
COc1cc(NC(=O)CN(C)S(=O)(=O)c2ccc3[nH]c4c(c3c2)CCCC4)cc(OC)c1OC	i	1.3%	i	105.1*
CCCCC(=O)N1CCN(c2nc3c(C)c(C)ccc3s2)CC1	i	-5.4%	i	69.1*
Cc1cccc(-c2nc(SCc3cc(=O)c4c(C)cc(C)cc4[nH]3)n[nH]2)c1	i	-1.4%	i	115.8*
